# From PubChem BioAssay AID1159580 (chemical genetic matrix, 2015)
# About 2,000 (36%) of roughly 5,500 compounds were called active. About 18% were inconclusive and are not listed. Some of the results follow. Values without a mark were called inactive. Rule as the data show it: active = normalized growth mostly below about 0.91 (no sharp cut-off); inconclusive = no clear call, values can overlap the other calls; inactive = mostly above about 0.92.
# Assay: chemical genetic growth profiling, strain panel (AID 1159580);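 also: tested at 20 µM; growth read once vehicle control cultures reached saturation at 30 °C; 1 = growth at the plate median or of vehicle wells; lower values mean less growth of the strain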
# Settings: S. cerevisiae deletion strains, growth OD
# [1] = locus YAL040C, strain CLN3, stronger effect = lower value
# [2] = locus YCL061C, strain MRC1 (second series), stronger effect = lower value
# [3] = locus YDR363W, strain ESC2, stronger effect = lower value
# [4] = locus YER002W, strain NOP16, stronger effect = lower value
# [5] = locus YNL128W, strain TEP1, stronger effect = lower value
# [6] = locus YNL153C, strain GIM3, stronger effect = lower value
# [7] = locus YNL175C, strain NOP13, stronger effect = lower value
# [8] = locus YNL197C, strain WHI3, stronger effect = lower value
# [9] = locus YNL224C, strain SQS1, stronger effect = lower value
# [10] = locus YNL322C, strain KRE1, stronger effect = lower value
# [11] = locus YOR083W, strain WHI5 (second series), stronger effect = lower value
# [12] = locus YPL055C, strain LGE1, stronger effect = lower value
# [13] = locus YPL241C, strain CIN2, stronger effect = lower value
# [14] = locus YDR150W, strain NUM1, stronger effect = lower value
structure (smiles),measurement,setting,value
Cn1c(=O)c2c(nc(/C=C/c3cccc(Cl)c3)n2C)n(C)c1=O,normalized growth,[1],0.996
same,normalized growth,[2],0.981
same,normalized growth,[3],1.05
same,normalized growth,[4],1.01
same,normalized growth,"locus YGR229C, strain SMI1, stronger effect = lower value",0.996
same,normalized growth,[5],0.993
same,normalized growth,[6],0.946
same,normalized growth,[7],0.969
same,normalized growth,[8],0.954
same,normalized growth,[9],0.995
same,normalized growth,[10],1.02
same,normalized growth,[11],0.964
same,normalized growth,[12],1.03
same,normalized growth,[13],0.995
COc1ccc(/C=C2/C(=O)N(c3cccc(Cl)c3)N=C2C)cc1,normalized growth,"locus YAL013W, strain DEP1, stronger effect = lower value",0.983
same,normalized growth,"locus YBR229C, strain ROT2, stronger effect = lower value",0.963
same,normalized growth,"locus YDL101C, strain DUN1, stronger effect = lower value",1
same,normalized growth,"locus YDL134C, strain PPH21, stronger effect = lower value",0.991
same,normalized growth,[14],1
same,normalized growth,"locus YEL061C, strain CIN8, stronger effect = lower value",0.964
same,normalized growth,"locus YGR078C, strain PAC10, stronger effect = lower value",0.962
same,normalized growth,"locus YHR030C, strain SLT2, stronger effect = lower value",0.53 (active)
same,normalized growth,"locus YHR087W, strain rtc3, stronger effect = lower value",0.866 (active)
same,normalized growth,"locus YJL187C, strain SWE1, stronger effect = lower value",0.921 (active)
same,normalized growth,"locus YJR043C, strain POL32, stronger effect = lower value",1.03
same,normalized growth,"locus YJR075W, strain HOC1, stronger effect = lower value",0.934
same,normalized growth,"locus YLR039C, strain RIC1, stronger effect = lower value",0.62 (active)
same,normalized growth,"locus YLR058C, strain SHM2 (second series), stronger effect = lower value",0.963
same,normalized growth,"locus YLR085C, strain ARP6, stronger effect = lower value",0.744 (active)
same,normalized growth,"locus YLR262C, strain YPT6, stronger effect = lower value",0.699 (active)
same,normalized growth,"locus YML094W, strain GIM5, stronger effect = lower value",0.865 (active)
same,normalized growth,"locus YMR219W, strain ESC1, stronger effect = lower value",0.938 (active)
same,normalized growth,"locus YMR263W, strain SAP30, stronger effect = lower value",0.989
same,normalized growth,[6],0.999
same,normalized growth,"locus YNL298W, strain CLA4 (second series), stronger effect = lower value",0.839
same,normalized growth,[10],0.973
same,normalized growth,"locus YNR030W, strain Alg12, stronger effect = lower value",0.88 (active)
same,normalized growth,"locus YOL006C, strain TOP1, stronger effect = lower value",0.849
same,normalized growth,[12],0.961
same,normalized growth,[13],0.897
same,normalized growth,"locus YPR135W, strain CTF4, stronger effect = lower value",0.599 (active)
Cn1cc(C(=O)OCC2CCN(CCNS(C)(=O)=O)CC2)c2ccccc21,normalized growth,[1],1
same,normalized growth,[2],1.01
same,normalized growth,[14],1.01
same,normalized growth,[3],1
same,normalized growth,[4],1.01
same,normalized growth,"locus YMR307W, strain GAS1, stronger effect = lower value",1
same,normalized growth,[5],1.03
same,normalized growth,[6],1.04
same,normalized growth,[7],1.05
same,normalized growth,[8],1.06
same,normalized growth,[9],1.05
same,normalized growth,[11],1.03
